Screening data deposited in PubChem BioAssay by National Center for Advancing Translational Sciences (NCATS).
Only a selection was taken, and hits are over-represented in it overall.
Methyltransferases: Primary Screen for Target Class Profiling of Small Molecule Inhibitors of Methyltransferases; AID 1745853, 2022; purified enzyme, MTase-Glo SAH luminescence; hits give low values; calls only at 40 µM; 25,000 tested, 3.9% active; call rule not given here
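Each enzyme was reacted with SAM and its substrate, with compounds tested once at 40 uM; SAH formed was read by MTase-Glo luminescence.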
* marks the source's active call; other numbers are inactive results; i = inactive; + = active, no number; ! = a repeat was not active. % is set by controls: 0 for no effect and ±100 for the full control effect.

SMILES	Methyltransferases
O=[N+]([O-])c1cc(S(=O)(=O)Nc2ccc(O)c3ccccc23)ccc1Cl	+
COc1ccc(CN2C(=O)c3cc4sccc4n3CC2(C)C(=O)NC2CCC(C)CC2)cc1OC (stereo unspecified)	+
O=S(=O)(NCCn1c(CCc2ccccc2)nc2ccccc21)c1ccccc1	i
CN1CCN(CCCN2c3ccccc3Sc3ccc(C(F)(F)F)cc32)CC1	+
Cc1c(C(=O)NCCCO)cnn1-c1nc(-c2cccc(C(F)(F)F)c2)cs1	i
CS(=O)(=O)c1ccc(N2CCN(CC3(O)CNCCOC3)CC2)c(F)c1 (stereo unspecified)	i
C[C@](N)(Cc1ccc(O)c(O)c1)C(=O)O	+
Cc1ccc(Cn2c(=O)c3ccccc3n3c(CCC(=O)N4CCC(C)CC4)nnc23)cc1	i
COCCCN1C(=O)c2nc3ccccc3n2CC1(C)C(=O)NC1CCCC1 (stereo unspecified)	i
NCC(O)c1ccc(O)c(O)c1 (stereo unspecified)	+
CC1(C(=O)NCc2ccc(F)cc2)Cn2cnc(C(=O)NC3CC3)c2C(=O)N1C1CC1 (stereo unspecified)	i
COc1cc2ncnc(Nc3cccc(O)c3)c2cc1OC	i
CC(=O)O[C@H]1Cc2ccccc2N(C(N)=O)c2ccccc21	i
COCCNC(=O)[C@@H]1CCC[C@@H](NC(=O)c2c(-c3ccccc3)noc2C)CN(C)C(=O)C1	i
CCOc1ccc(C(=O)CSc2nnc3n(C)c(=O)c4ccc(C(=O)NC5CCCCC5)cc4n23)cc1	i
CCc1cc2c(cc3n2CC(C)(C(=O)NC2CCCCCC2)N(CCOC)C3=O)s1 (stereo unspecified)	i
CN1CCN([C@H]2CCN(Cc3ccc4occc4c3)C[C@H]2CCC(=O)O)CC1	i
C[C@@H]1O[C@@H](O[C@H]2[C@H](O)[C@@H](O)[C@H](OC[C@H]3O[C@@H](OC(=O)[C@]45CCC(C)(C)C[C@H]4C4=CCC6[C@@]7(C)C[C@H](O)[C@H](O[C@@H]8O[C@H](CO)[C@@H](O)[C@H](O)[C@H]8O)[C@@](C)(C(=O)O)C7CC[C@@]6(C)[C@]4(C)CC5)[C@H](O[C@@H]4O[C@H](CO)[C@@H](O)[C@H](O)[C@H]4O)[C@@H](O)[C@@H]3O)O[C@@H]2CO)[C@H](O)[C@H](O)[C@H]1O (stereo partly specified)	i
CC(=O)N1CCC(C2CCN(C(=O)c3nn(C)c4ccccc34)C2)CC1 (stereo unspecified)	i
CCc1cccc(N2C(=O)c3cc(-c4ccccc4)nn3CC2(C)C(=O)NCCCOC)c1 (stereo unspecified)	i
CCN1CCC(n2cc(CNc3cc(Cl)c4ncc(C#N)c(Nc5ccc(F)c(Cl)c5)c4c3)nn2)CC1	+
Cc1cc(N)c2ccccc2[n+]1CCCCCCCCCC[n+]1c(C)cc(N)c2ccccc21	+
CCNc1nc(Nc2cc(F)c(C(=O)N3CCOCC3)cc2OC)ncc1C(F)(F)F	+
CC(C)NC(=O)c1cc2n(n1)CC(C)(C(=O)NC1CCCCCC1)N(C)C2=O (stereo unspecified)	i
C[C@]12CC[C@@H]3c4ccc(O)c(O)c4CC[C@H]3[C@@H]1CCC2=O	+
SMILES	Methyltransferases
CN(C1CCc2nn(CC3CC3)c(=O)n2CC1)S(=O)(=O)c1cccnc1 (stereo unspecified)	i
CCc1cc2c(cc3n2CC(C)(C(=O)NC2CCCCC2)N(Cc2ccc(OC)cc2)C3=O)s1 (stereo unspecified)	i
COc1cc2c(cc1-c1c(C)noc1C)ncc1[nH]c(=O)n([C@H](C)c3ccccn3)c12	+!
COCCNC(=O)c1cc2n(n1)CC(C)(C(=O)NC1CCCCCC1)N(C)C2=O (stereo unspecified)	i
C[C@@H]1CCC2C(C)(C)[C@H](O)CC[C@]2(C)[C@@]12Cc1c(O)cc3c(c1O2)CN(CCO)C3=O (stereo partly specified)	i
CCC1(O)CCC12CCN(C(=O)Cc1ccccc1)CC2 (stereo unspecified)	i
CC(C)[C@@](O)(c1ccc2cc(OC(F)F)c(OC(F)F)cc2c1)c1cn[nH]n1	i
O=C(O)CCc1ccc(NCc2cccc3c2CCCN3CCOc2ccccc2)cc1F	+
O=C(CCCc1nnc2n3nc(-c4ccccc4)nc3c3ccccc3n12)N1CCN(Cc2ccccc2)CC1	i
C=CCNC(=O)c1ccc2c(=O)[nH]c3c(C(=O)NC(C)C)sc(=S)n3c2c1	i
CC(C(=O)NCc1ccc(Cl)cc1)n1ccc2cc(S(=O)(=O)N3CCCCC3)ccc21 (stereo unspecified)	i
COc1ccc(OC)c(S(=O)(=O)N2CCCCC2c2nc(-c3cccnc3)n[nH]2)c1 (stereo unspecified)	i
CN(CCCN1C(=O)c2cc3occc3n2CC1(C)C(=O)NC1CCCCC1)Cc1ccccc1 (stereo unspecified)	i
COc1ccc(OC)c2c1cc1n2CC(C)(C(=O)NC2CCCCC2)N(Cc2ccccn2)C1=O (stereo unspecified)	+
Cn1c(=O)c2ccc(C(=O)NC3CCCCC3)cc2n2c(=O)n(Cc3ccc(Cl)cc3)nc12	i
CCC(C(=O)N1CCN(c2ncccn2)CC1)n1ccc2cc(S(=O)(=O)N3CCCCC3)ccc21 (stereo unspecified)	i
CNC(=O)[C@@H]1CCCC[C@@H]1C(=O)N1CCn2nc(Cc3ccccc3)cc2C1	i
COc1cccc(-c2noc(CCCc3nc(C4CCOC4)no3)n2)c1 (stereo unspecified)	i
CCOCCCNc1nc2c(S(=O)(=O)c3ccccc3)nnn2c2ccc(Cl)cc12	i
Cc1ccc(Cn2c(=O)c3ccccc3n3c(CCC(=O)NCCCN4CCOCC4)nnc23)cc1	i
CC(N)(Cc1ccc(O)c(O)c1)C(=O)O (stereo unspecified)	+
COc1cccc(C)c1C(=O)O[C@@H]1C[C@H](O[C@H]2[C@H](O)C[C@H](O[C@@H]3CCC[C@H]4[C@H]3C=C[C@@H]3CCCC/C=C/[C@H]5C=C(C(=O)O)[C@@H](C)C[C@@]56OC(=O)C(=C6O)OC(=O)[C@@]34C)O[C@@H]2C)O[C@H](C)[C@H]1O	i
COc1cc(CCO)ccc1O[C@@H]1O[C@H](CO)[C@@H](O)[C@H](O)[C@H]1O	i
CCc1csc(CNc2cc(C3CC(O)C3)nc(N)n2)n1 (stereo unspecified)	i
NCc1ccc(Oc2ncnc3ccccc23)cc1	i
SMILES	Methyltransferases
CC1(C)CCC(C)(C)c2cc([C@@H](O)C(=O)Nc3ccc(C(=O)O)cc3F)ccc21	i
O=C(O)Cc1c(-c2ccccc2)c2cc(Cl)ccc2[nH]c1=O	i
Cn1nc(N2CCC(NS(=O)(=O)c3ccc4c(c3)CCC4)CC2)ccc1=O	i
O=C(Nc1ccccc1)c1cc2n(n1)CCN(C(=O)COc1ccccc1)C2	i
C/C=C1\[C@H](O[C@@H]2O[C@H](CO)[C@@H](O)[C@H](O)[C@H]2O)OC=C(C(=O)OC)[C@H]1CC(=O)O	i
CC1(C(=O)NC2CCCCCCC2)Cn2c(ccc2-c2ccccc2)C(=O)N1Cc1cccs1 (stereo unspecified)	i
Cc1ccc(C)c(C(=O)Cn2nc3n(CCCOC(C)C)c(=O)c4ccccc4n3c2=O)c1	i
CCCN1C(=O)c2ccc(-c3ccccc3)n2CC1(C)C(=O)NC1CCCCCCC1 (stereo unspecified)	i
N#Cc1c(O)c2c(-c3ccc(-c4ccccc4O)cc3)csc2[nH]c1=O	+!
CSCc1noc(Cn2nc(C)c3ccccc3c2=O)n1	i
COc1ccc(C(=O)O[C@H]2C=COC=C3C=C4C(=O)N(C)C(=S)C(=O)N4[C@@H]32)cc1Oc1cc(C=O)ccc1O	i
COCCOC(=O)C1=C(C)NC(C)=C(C(=O)OC(C)C)C1c1cccc([N+](=O)[O-])c1 (stereo unspecified)	i
C[n+]1cc2c3c(ccc2c2ccc4cc5c(cc4c21)OCO5)OCO3	+
O=C(CCc1nnc2n(CCc3ccccc3)c(=O)c3ccccc3n12)NCc1ccccn1	i
COc1cccc2cc3c(c(O[C@@H]4O[C@H](CO[C@@H]5O[C@H](CO)[C@@H](O)[C@H](O)[C@H]5O)[C@@H](O)[C@H](O)[C@H]4O)c12)C(C)OC3=O (stereo partly specified)	i
O=C(Nc1ccncc1)c1cc([N+](=O)[O-])ccc1Cl	i
